The structures appear in SMILES notation. Out of some 65,000 compounds screened, about 450 (0.69%) were called active. The full list was thinned out, with actives kept by preference. Values without a mark were called inactive.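 How the source made its calls: active means activation above a set limit, the screen-wide mean activation plus 3 SD (cut at about 8.5% in these data); inactive means the rest.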

The target in this assay is 5-hydroxytryptamine receptor 1E (Homo sapiens) (UniProt P28566). Put plainly: 5-HT1E receptor agonists, primary screen, cell-based, HTS (AID 574).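 Further: 100% = positive control agonist at 1 µM giving full maximal response.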 Conditions: CHO 5-HT1E Ga15 NFAT-bla reporter, FRET; at 6 µM; active compounds read high; 0% DMSO wells, 100% control agonist wells.
Sequence of 5-hydroxytryptamine receptor 1E (Homo sapiens) (P28566 whole entry, looked up): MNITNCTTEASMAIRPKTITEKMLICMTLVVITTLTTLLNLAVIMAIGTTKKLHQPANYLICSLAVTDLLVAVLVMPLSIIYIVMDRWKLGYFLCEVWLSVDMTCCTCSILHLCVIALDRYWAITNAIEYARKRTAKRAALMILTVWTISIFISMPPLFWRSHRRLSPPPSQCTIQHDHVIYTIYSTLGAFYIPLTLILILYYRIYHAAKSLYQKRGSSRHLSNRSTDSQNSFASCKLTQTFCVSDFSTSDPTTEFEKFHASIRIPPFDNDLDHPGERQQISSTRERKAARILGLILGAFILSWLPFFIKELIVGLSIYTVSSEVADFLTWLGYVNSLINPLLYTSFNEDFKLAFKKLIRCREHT
For the compound `O=C(OC1CCOC1=O)c1ccc(-c2nc3ccccc3s2)s1` (configuration not stated), the activation was -0.6%.

Consider `CCc1c(C)sc(NC(=O)OC)c1C(=O)N1CCOCC1`, for which the activation is 14.2% (active).

Consider `CCOc1ccc(NC(=O)N2CCN(CC)CC2)cc1`, for which the activation is -0.5%.

Regarding `CCc1c(C)sc(NC(=O)c2ccc(Br)o2)c1C(=O)OC`, the activation was 0.2%.

On to `O=C(O)CCN1C(=O)CC2(CCCCC2)C1=O`, for which the activation is 9.8% (active).

As to `Cc1cccc(NC(=O)CSc2nnc(CCCCCNC(=O)OC(C)(C)C)o2)c1C`, the activation was -1.3%.

In the case of `COc1ccc(C2OC(=O)CC2C(=O)NC(C)C)cc1` (configuration not stated), the activation is 0.2%.

As for `COc1cccc(OCC(O)CN2CCN(CCO)CC2)c1` (configuration not stated), the activation was -0.1%.

As to `Cc1ccc(S(=O)(=O)N2C3C=CC(C3)C2C(=O)O)cc1` (configuration not stated), the activation was -0.4%.

Regarding `Cc1nc2ccccc2c2oc(C(=O)NCCCN3CCC(C)CC3)cc12`, the activation is -0.7%.

Take `CCCN1C(=O)C(NC(C)=O)c2cc(OC)ccc21` (configuration not stated): the activation is 0.7%.

In the case of `COc1ccc(C(=O)Nc2cccnc2)cc1C(=O)Nc1cccnc1`, the activation was 0.1%.

On to `Cc1ccc(NC2=NC(c3ccccc3)n3c(nc(C)cc3=O)N2)cc1` (configuration not stated), for which the activation is 0.3%.

Regarding `COCCCNC(=O)C1CC(=O)N(c2ccc(C)cc2)C1` (configuration not stated), the activation is -1.2%.

Consider `FC(F)(F)c1cc(-c2cccs2)nc(NCc2ccco2)n1`, for which the activation was -1.9%.

`O=C(CC(Cc1ccccc1)C(=O)O)NCCc1ccc2c(c1)OCO2` (configuration not stated): the activation is 10.3% (active).

As for `Cc1nnc(SCC(=O)N2CCc3ccccc32)n1-c1ccccc1`, the activation is -0.4%.

`CCOc1ccc(-n2c(SC(C)C(=O)OC)nc3c(c2=O)SCC3)cc1` (configuration not stated): the activation is 0.4%.

Turning to `O=C(CCS(=O)(=O)Cc1ccccc1F)NCCCN1CCCCC1`, the activation was -1.2%.

Consider `Cc1ccc(CNC(=O)CCCNC(=O)c2ccc(Cl)cc2)n1C`, for which the activation is -0.6%.

For the compound `O=S(=O)(NCc1ccccc1Cl)c1cnc[nH]1`, the activation was 0.3%.

Take `CCN(CC)C(=O)CCC(=O)Nc1ccc(C(=O)OC)cc1`: the activation is 20.5% (active).

For the compound `CC(c1ccccc1)n1c(NCCCn2ccnc2)nc2c1c(=O)[nH]c(=O)n2C` (configuration not stated), the activation was -0.6%.

Consider `O=C(NC1CCCC1)c1ccc(Br)s1`, for which the activation was -1.5%.

For the compound `C=C(C)CSc1nc(N)c2c3c(sc2n1)CCC3`, the activation was 0.3%.

For the compound `CCOc1ccccc1C1C(C(=O)OC)=CN(C)C=C1C(=O)OC`, the activation was 7.1%.

Consider `CC(=O)Nc1cccc(Oc2cc(C#N)c(C#N)cc2N2CCOCC2)c1`, for which the activation is -0.6%.

The record behind these values is PubChem BioAssay AID574 (The Scripps Research Institute Molecular Screening Center, 2007).
